# Laboratory results reported in PubChem BioAssay AID1481 (The Scripps Research Institute Molecular Screening Center, 2009).
# Out of some 220,000 compounds screened, about 920 (0.42%) were called active. Cut-off read from the data, not from the text of the source: active = inhibition above about 15%; inactive = the rest. Many of the other results were omitted from the sample, so actives are more common in it than they were.
# Biological target: Transitional endoplasmic reticulum ATPase (Homo sapiens) (UniProt P55072)
# Assay: p97 ATP hydrolysis blockers – biochemical, primary screen (AID 1481);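 note: 0% = DMSO vehicle and 100% = wells lacking enzyme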
# Conditions: recombinant p97 ATPase, Kinase-Glo ATP luminescence, 3 h; at 8 µM; stronger effect = higher value
# Transitional endoplasmic reticulum ATPase (Homo sapiens), sequence (P55072 whole entry, looked up): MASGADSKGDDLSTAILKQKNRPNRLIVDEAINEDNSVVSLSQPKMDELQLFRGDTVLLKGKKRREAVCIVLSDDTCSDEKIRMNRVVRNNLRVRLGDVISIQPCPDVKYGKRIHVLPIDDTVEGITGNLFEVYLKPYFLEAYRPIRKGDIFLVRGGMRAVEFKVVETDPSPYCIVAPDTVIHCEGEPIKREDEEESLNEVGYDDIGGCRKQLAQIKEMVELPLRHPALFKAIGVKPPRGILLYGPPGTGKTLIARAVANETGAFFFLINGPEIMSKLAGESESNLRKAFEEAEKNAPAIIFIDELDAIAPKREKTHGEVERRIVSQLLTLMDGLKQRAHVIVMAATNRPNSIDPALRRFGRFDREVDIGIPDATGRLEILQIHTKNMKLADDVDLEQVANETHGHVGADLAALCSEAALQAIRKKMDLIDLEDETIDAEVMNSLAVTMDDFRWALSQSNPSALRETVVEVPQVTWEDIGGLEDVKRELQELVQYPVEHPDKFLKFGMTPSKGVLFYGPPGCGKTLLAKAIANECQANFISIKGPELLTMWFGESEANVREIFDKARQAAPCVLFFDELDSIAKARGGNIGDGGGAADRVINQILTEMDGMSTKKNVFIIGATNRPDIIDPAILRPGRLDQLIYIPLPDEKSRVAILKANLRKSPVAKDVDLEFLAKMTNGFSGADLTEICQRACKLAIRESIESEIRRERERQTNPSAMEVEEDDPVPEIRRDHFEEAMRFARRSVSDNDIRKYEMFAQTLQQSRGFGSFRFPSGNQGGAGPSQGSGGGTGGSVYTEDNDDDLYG
row,SMILES,inhibition
1,O=[N+]([O-])c1cc([N+](=O)[O-])c2cccnc2c1O,-0.5% (inactive)
2,Clc1ccc(C2=CSC3=Nc4cccc5cccc(c45)N23)cc1,33% (active)
3,CC(C)Sc1nnc([C@H](Cc2ccccc2)NC(=O)OC(C)(C)C)o1,-6.35% (inactive)
4,COc1ccccc1C1C(C#N)=C(N)Oc2c1c(-c1ccccc1)nn2-c1ccccc1 (centres undefined),27.6% (active)
5,Cc1cccc(NC(=O)c2ccc([N+](=O)[O-])o2)c1,0.75% (inactive)
6,O=C(c1[nH]ncc1-c1ccc(Cl)cc1)C1CO1 (centres undefined),18.1% (active)
7,COc1cc(S(=O)(=O)N2CCOCC2)ccc1NC(=O)COc1ccc(N(C)S(=O)(=O)c2ccc(C)cc2)cc1,10.4% (inactive)
8,Nn1c(SCC(=O)Nc2nccs2)nncc1=O,3.78% (inactive)
9,COc1ccc(-c2[nH]ncc2/C=N/NC(=O)c2cc(Br)ccc2O)c(OC)c1,19.8% (active)
10,NC(N)=N/N=C/c1ccc(Cl)c([N+](=O)[O-])c1,4.25% (inactive)
11,Cn1sc(=O)c2cc(S(=O)(=O)NC3CC3)ccc21,13.5% (inactive)
12,CC(CC(=O)Nc1ccccc1)n1ccnc1 (centres undefined),-4.72% (inactive)
13,CCCc1nc2c(c(=O)c3ccccc3n2C)c(=O)n1-c1cc(C)cc(C)c1,1.03% (inactive)
14,CCC(=O)OCCNc1nc(-c2ccccc2)nc2ccccc12,4.18% (inactive)
15,[O-][n+]1onc2c1CCc1[nH]c(-c3ccccc3)nc1-2,37.3% (active)
16,O=C(N/N=C/c1sc(N2CCCCC2)nc1-c1cccs1)c1cccnc1,-2.01% (inactive)
17,COc1ccc(CS(=O)/C(Cl)=C(/Cl)C(=O)Nc2ccc(OC)nc2)cc1 (centres undefined),22% (active)
18,CCOC(=O)CCCN1CC(O)=C(c2nc3ccccc3s2)C1=N,-8.77% (inactive)
19,CCC1C=C(c2ccccc2)C=CN=C1N(CC)CC (centres undefined),-5.24% (inactive)
20,Cc1no[n+]([O-])c1COc1ccccc1/C=C1\NC(=S)NC1=O,36% (active)

row,SMILES,inhibition
1,COc1ccnc(Oc2ccccc2)c1-c1ncn[nH]1,2.16% (inactive)
2,O=C(NCCc1ccccn1)c1cccnc1Oc1ccc(Cl)cc1,-3.2% (inactive)
3,O=C(/C=C/c1ccc(N2CCOCC2)cc1)c1ccccc1,3.1% (inactive)
4,Cc1cc(C)cc(NC(=O)N(C)Cc2ccccc2)c1,-0.6% (inactive)
5,CCOc1cc(/C=N/O)cc(Br)c1OC,7.25% (inactive)
6,OCCNc1nc2ccccc2n1-c1ncnc2sc3c(c12)CCC3,-5.39% (inactive)
7,O=C(Nc1nnc(CCN2CCCCC2)s1)c1cccc(Cl)c1,2.22% (inactive)
8,CN1C(=O)C(CC(=O)Nc2ccccc2)S/C1=N/c1nccs1 (centres undefined),6.76% (inactive)
9,O=C(c1ccc(OC2CCN(C(=O)c3cccnc3)CC2)cc1)N1CCCCCC1,-2.04% (inactive)
10,Cc1cc(C(C)(C)C)cc(C)c1N,7.52% (inactive)
11,COc1cccc(NC(=S)NCc2ccco2)c1,3.44% (inactive)
12,CCOC(=O)c1cc2c(nc1NC(=S)Nc1ccccc1)CC(C)(CC)OC2 (centres undefined),-6.73% (inactive)
13,N=c1c2c3c(sc2ncn1N)CCCC3,5.38% (inactive)
14,Cc1[nH][nH]c(=O)c1C(c1ccc(-c2ccc(Cl)cc2)o1)c1c(C)[nH][nH]c1=O,18.4% (active)
15,O=C(c1cccc(S(=O)(=O)N2CCOCC2)c1)N1CCOCC1,0.28% (inactive)
16,CCOC(=O)CN1CCC(c2ccccc2)CC1,-3.38% (inactive)
17,CCN1CCc2nc(NC(=O)c3cc(F)c(F)cc3Cl)sc2C1,4.45% (inactive)
18,CSc1ccccc1NC(=O)CN(C)CC(=O)Nc1cccc(Br)c1,-6.18% (inactive)
19,Cc1c(NC(=O)CN2C(=O)C(=O)N(Cc3ccccc3)C2=O)c(=O)n(-c2ccccc2)n1C,1.04% (inactive)
20,COC(=O)c1scc(S(=O)(=O)C(C)(C)C)c1-n1cccc1,3.92% (inactive)

row,SMILES,inhibition
1,O=C(CSC1=Nc2ccccc2C2=NC(CC(=O)NCc3ccco3)C(=O)N12)NCc1ccco1 (centres undefined),2.33% (inactive)
2,COc1ccc([N+](=O)[O-])cc1N(CC(O)CN(CC(C)C)CC(C)C)S(=O)(=O)c1ccc(C)cc1 (centres undefined),-15% (inactive)
3,COC(=O)CNc1nc(Cl)nc(N2CCC(C)CC2)n1,-3.6% (inactive)
4,Cc1[nH][nH]c(=O)c1C(c1ccc2c(c1)OCO2)c1c(C)[nH][nH]c1=O,-1.45% (inactive)
5,Nc1ccc2nc3c(=O)[nH]c(=S)[nH]c3nc2c1,39.2% (active)
6,COc1cc(OC)c(C(=O)Nc2ccccc2-c2ccccc2)cc1OC,0.92% (inactive)
7,CC(=O)c1cccc(-n2nnnc2SCC(=O)NNC(=O)C2CCCCC2)c1,-0.28% (inactive)
8,Cc1ccc(NC(=O)NC2CCCCC2)cc1S(=O)(=O)N1CCOCC1,1.18% (inactive)
9,Fc1ccc(CNCc2ccc(Br)cc2)cc1,9.11% (inactive)
10,Cc1nn(Cc2ccccc2)c2c1C(c1ccccc1)C(C#N)=C(N)O2 (centres undefined),10.6% (inactive)
11,Brc1ccc(-c2csc(N/N=C/c3cccnc3)n2)cc1,0.38% (inactive)
12,Cc1ccc(C(O)P(=O)(OC(C)C)c2ccc(N(C)C)cc2)cc1 (centres undefined),0.27% (inactive)
13,O=C(/C=C/c1ccc2c(c1)OCCO2)c1ccc(O)cc1,9.09% (inactive)
14,Cc1nn(-c2ccccc2)c2c1C(c1ccc(F)cc1)C(C#N)=C(N)O2 (centres undefined),-4.19% (inactive)
15,Cc1nnc2n1N=C(c1ccc3c(c1)NC(=O)CO3)CS2,4.3% (inactive)
16,NC(=O)Cc1ccc2c(c1)[nH]c1ccccc12,2.82% (inactive)
17,CN(C)C=NC(=O)c1cccn1-c1ncc(C(F)(F)F)cc1Cl,-5.69% (inactive)
18,O=C(NNC(=S)Nc1ccccc1)c1cccc(S(=O)(=O)N2CCOCC2)c1,15.6% (active)
19,Cc1ccccc1OCCC(=O)Nc1c(C)n(C)n(-c2ccccc2)c1=O,3.48% (inactive)
